Data as given in PubChem BioAssay (NCATS).
Inconclusive results are not listed. The source made the active and inactive calls. Unless noted, calls follow the shape of the dose curve; as a rule, active = well fitted curve in the direction sought with a large enough effect; inconclusive = small, poorly fitted or top-dose-only effect, or another doubt; inactive = no such curve, though single readings can be large; an effect the other way counts as inactive or inconclusive.

How the values were obtained:
[1] = AP1 Signaling Pathway (AID 357; active = well fitted curve in either direction with a large enough effect, not every such curve was filed as active; also: % is scaled to controls: 0 for no effect and ±100 for the full control effect); details: ME-180 AP-1-bla reporter, EGF-induced, beta-lactamase ratio, 5 h; at 38 µM (top of the series)
How it was run: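 In this screen, ME-180 cells in Opti-MEM with 0.5% dialyzed FBS received EC50 EGF and compound titrations for 5 h. AP-1 reporter beta-lactamase was detected via CCF4 ratio, giving AC50 for positive and negative modulators.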

[2] = NFAT Signaling Pathway (AID 444; active = well fitted curve in either direction with a large enough effect, not every such curve was filed as active;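 also: carbachol stimulus at about its EC50 of 1 µM final; % is scaled to controls: 0 for no effect and ±100 for the full control effect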); details: Jurkat NFAT-bla M1, carbachol, beta-lactamase ratio, 5 h; at 38 µM (top of the series)
How it was run: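 Jurkat cells with NFAT-driven β-lactamase reporter and co-expressed M1 receptor, stimulated with carbachol (final 1 uM, ~EC50), compound titration, 5 h at 37 °C. CCF4 loaded 1 h at RT; 460/530 nm ratio gave %activity and AC50.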

[3] = Stat Signaling Pathway (AID 446; active = well fitted curve in either direction with a large enough effect, not every such curve was filed as active;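 also: ME-180 cervical cancer cells given 40 pM IL-6 alongside compound; SIE-controlled beta-lactamase reporter measured as 460/530 nm FRET emission ratio; % is scaled to controls: 0 for no effect and ±100 for the full control effect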); details: ME-180 SIE beta-lactamase reporter, IL-6 stimulated, 5 h; at 38 µM (top of the series)
How it was run: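 Screening format detects activators and inhibitors alike: ME-180 SIE-bla cells stimulated at 40 pM IL-6 for 5 hrs with compound, then dual-emission beta-lactamase read at 405 nm excitation.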

[4] = target: Glucocorticoid receptor (Homo sapiens) (UniProt P04150); assay: GR-GFP Redistribution (AID 450;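 active = compounds whose dose series gives a full or clear partial fitted curve of increased nuclear translocation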; also: potency is read from the fitted curve at half-maximal effect); details: U2OS GR-GFP nuclear translocation, laser cytometry, 2 h
Sequence of Glucocorticoid receptor (Homo sapiens) (P04150 whole entry, looked up, the tested form may be a part): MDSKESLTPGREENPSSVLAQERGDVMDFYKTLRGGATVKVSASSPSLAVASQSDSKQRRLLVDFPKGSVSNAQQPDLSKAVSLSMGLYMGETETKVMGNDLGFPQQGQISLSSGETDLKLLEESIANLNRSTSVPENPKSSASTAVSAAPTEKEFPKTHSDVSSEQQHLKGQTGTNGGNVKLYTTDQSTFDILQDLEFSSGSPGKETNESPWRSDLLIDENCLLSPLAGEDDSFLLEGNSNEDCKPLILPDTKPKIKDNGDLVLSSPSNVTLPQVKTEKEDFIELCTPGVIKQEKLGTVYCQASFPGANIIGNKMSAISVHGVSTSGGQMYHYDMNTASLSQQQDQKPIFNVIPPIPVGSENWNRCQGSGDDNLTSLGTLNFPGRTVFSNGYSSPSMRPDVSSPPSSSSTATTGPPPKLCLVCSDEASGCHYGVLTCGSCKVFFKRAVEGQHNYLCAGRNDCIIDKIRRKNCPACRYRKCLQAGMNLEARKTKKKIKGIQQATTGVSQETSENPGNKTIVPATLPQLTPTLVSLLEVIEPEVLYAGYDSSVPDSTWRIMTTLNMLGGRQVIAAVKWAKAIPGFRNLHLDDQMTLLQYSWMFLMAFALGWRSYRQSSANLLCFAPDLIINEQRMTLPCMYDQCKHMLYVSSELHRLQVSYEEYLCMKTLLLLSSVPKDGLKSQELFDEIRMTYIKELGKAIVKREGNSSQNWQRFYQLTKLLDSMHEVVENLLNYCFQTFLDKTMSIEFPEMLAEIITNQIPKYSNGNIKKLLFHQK

[5] = target: Glucocorticoid receptor (Homo sapiens) (UniProt P04150); assay: GR-EFC Redistribution (AID 451; calls by dose curve; also: potency is read from the fitted curve at half-maximal effect); details: CHO-K1 GR-EFC translocation, beta-gal luminescence, 2 h
How it was run: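 CHO-K1 cells expressing nuclear EA and GR-ED fragments of b-gal; compounds titrated up to 46 uM final, 2 h at 37 C. GR nuclear translocation read as complemented b-gal luminescence after 1 h RT detection.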

[6] = target: Mitogen-activated protein kinase 10 (Mus musculus) (UniProt Q61831); assay: JNK3 AlphaScreen Assay (AID 530; active = well fitted curve in either direction with a large enough effect, not every such curve was filed as active;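 also: kinase came from lysate of stimulated human HepG2 cells; signal reports phosphorylation of biotinylated GST-cJun 1-79 at Ser73 with 10 µM ATP; % is scaled to controls: 0 for no effect and ±100 for the full control effect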)
How it was run: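 Pre-activated (IL-1β/TNFα) JNK3 in HepG2 lysates phosphorylates biotin-GST-cJun(1-79), 10 uM ATP; anti-phospho-cJun(Ser73) AlphaScreen read at room temperature, pH 7.6 Tris buffer. Compounds pre-incubated 15 min as titrations.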

[7] = target: 3',5'-cyclic-AMP phosphodiesterase 4B (Homo sapiens) (UniProt Q07343); assay: qHTS Assay for Inhibitors of PDE-IV (AID 607; active = well fitted activation curve with a large enough effect in the main read-out, with a control signal flat, not every such curve was filed as active; also: % of control where 0% means no effect)
Sequence of 3',5'-cyclic-AMP phosphodiesterase 4B (Homo sapiens) (Q07343 whole entry, looked up): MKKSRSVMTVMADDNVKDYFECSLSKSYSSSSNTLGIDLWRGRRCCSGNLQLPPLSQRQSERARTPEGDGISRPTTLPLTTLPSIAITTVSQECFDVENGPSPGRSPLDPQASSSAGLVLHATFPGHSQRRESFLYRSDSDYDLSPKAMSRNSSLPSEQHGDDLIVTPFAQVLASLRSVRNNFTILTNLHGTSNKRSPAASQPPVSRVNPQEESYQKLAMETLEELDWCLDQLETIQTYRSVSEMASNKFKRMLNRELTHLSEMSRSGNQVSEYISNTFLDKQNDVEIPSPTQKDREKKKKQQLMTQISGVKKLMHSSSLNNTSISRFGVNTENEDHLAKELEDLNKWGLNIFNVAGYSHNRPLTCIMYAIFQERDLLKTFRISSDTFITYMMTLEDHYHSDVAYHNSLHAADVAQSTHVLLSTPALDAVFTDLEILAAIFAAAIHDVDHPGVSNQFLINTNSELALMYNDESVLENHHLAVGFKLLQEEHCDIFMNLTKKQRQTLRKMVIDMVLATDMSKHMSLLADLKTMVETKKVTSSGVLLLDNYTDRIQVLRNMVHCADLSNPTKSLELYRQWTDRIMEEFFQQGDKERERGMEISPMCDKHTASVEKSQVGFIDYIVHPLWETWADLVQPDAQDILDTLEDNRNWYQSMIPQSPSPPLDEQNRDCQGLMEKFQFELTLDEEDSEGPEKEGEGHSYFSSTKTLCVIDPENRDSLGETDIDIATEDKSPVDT
How it was run: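 The readout is membrane depolarisation from a cAMP-sensing CNG channel, detected with a potential dye at ex 535/em 590. Cells were HEK293-derived (endogenous PDE-IV) at 1000 cells/well, titrated up to 22.9 uM final.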

[8] = target: Guanine nucleotide-binding protein G(i) subunit alpha-1 (Homo sapiens) (UniProt P63096); assay: qHTS Assay for Inhibitors of RGS12 GoLoco Motif Activity (Green Fluorophore) (AID 879);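 also: 0% = labeled peptide with Gαi1 and full inhibition = labeled peptide alone without protein; negative values mean loss of peptide binding seen as reduced polarization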
Sequence of Guanine nucleotide-binding protein G(i) subunit alpha-1 (Homo sapiens) (P63096 whole entry, looked up): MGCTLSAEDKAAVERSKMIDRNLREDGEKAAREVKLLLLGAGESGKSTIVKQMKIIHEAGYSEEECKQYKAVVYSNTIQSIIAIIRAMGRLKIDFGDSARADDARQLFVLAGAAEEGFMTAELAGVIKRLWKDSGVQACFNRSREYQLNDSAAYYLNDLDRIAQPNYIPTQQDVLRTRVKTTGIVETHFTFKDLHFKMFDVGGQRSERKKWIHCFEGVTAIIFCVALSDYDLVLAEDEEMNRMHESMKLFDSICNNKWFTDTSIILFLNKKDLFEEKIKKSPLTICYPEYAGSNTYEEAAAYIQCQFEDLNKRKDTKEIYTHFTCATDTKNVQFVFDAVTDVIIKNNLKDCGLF
How it was run: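 Fluorescence polarization assay: 50 nM Gαi1 with 10 nM FITC-labeled RGS12 GoLoco peptide in 10 mM Tris pH 7.5, 150 mM NaCl, 0.1 mM GDP, 0.05% NP40, 10 min at room temperature with compound.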

[9] = qHTS Assay for Identification of Small Molecule Agonists for Thrombopoietin (TPO) Signaling Pathway (AID 917); also: % is scaled to controls: 0 for no effect and ±100 for the full control effect
How it was run: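 Murine Ba/F3 cells expressing human TPO receptor and GPIIb-promoter luciferase, IL-3-starved overnight, given compound plus TPO at 26 pM (EC50). After 24 h at 37 C, 5% CO2, luminescence read.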

[10] = target: Muscarinic acetylcholine receptor M1 (Rattus norvegicus) (UniProt P08482); assay: qHTS Assay for Antagonists of Acetylcholine Muscarinic M1 Receptor: Measurement of IP-One Response (AID 944); also: nearly all actives have a fitted effect of over 75% in size
Sequence of Muscarinic acetylcholine receptor M1 (Rattus norvegicus) (P08482 whole entry, looked up): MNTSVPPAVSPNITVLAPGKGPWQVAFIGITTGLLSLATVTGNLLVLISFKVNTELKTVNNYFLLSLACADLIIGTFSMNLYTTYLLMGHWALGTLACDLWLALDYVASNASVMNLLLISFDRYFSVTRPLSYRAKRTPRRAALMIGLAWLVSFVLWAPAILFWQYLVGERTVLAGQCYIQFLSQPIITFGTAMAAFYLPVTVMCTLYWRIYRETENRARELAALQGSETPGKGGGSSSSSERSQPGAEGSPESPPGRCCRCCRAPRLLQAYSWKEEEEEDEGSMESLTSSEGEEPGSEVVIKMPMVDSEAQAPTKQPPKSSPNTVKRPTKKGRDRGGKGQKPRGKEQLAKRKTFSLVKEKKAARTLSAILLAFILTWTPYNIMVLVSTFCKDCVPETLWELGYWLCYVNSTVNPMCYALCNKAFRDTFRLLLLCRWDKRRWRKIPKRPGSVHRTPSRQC
How it was run: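 M1-CHO (rat), 2000 cells/well, overnight recovery; cpd 10 min; carbachol EC80 (200 nM), 30 min, HEPES buffer + 50 mM LiCl pH 7.4; IP-One HTRF, Ex 337, Em 620/665 nm.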

[11] = target: Pyruvate kinase (Leishmania mexicana) (UniProt Q27686); assay: qHTS Validation Assay for Inhibitors of Leishmania Mexicana Pyruvate Kinase (AID 945);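 also: 0% = DMSO only neutral control wells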
Sequence of Pyruvate kinase (Leishmania mexicana) (Q27686 2-499 E452W): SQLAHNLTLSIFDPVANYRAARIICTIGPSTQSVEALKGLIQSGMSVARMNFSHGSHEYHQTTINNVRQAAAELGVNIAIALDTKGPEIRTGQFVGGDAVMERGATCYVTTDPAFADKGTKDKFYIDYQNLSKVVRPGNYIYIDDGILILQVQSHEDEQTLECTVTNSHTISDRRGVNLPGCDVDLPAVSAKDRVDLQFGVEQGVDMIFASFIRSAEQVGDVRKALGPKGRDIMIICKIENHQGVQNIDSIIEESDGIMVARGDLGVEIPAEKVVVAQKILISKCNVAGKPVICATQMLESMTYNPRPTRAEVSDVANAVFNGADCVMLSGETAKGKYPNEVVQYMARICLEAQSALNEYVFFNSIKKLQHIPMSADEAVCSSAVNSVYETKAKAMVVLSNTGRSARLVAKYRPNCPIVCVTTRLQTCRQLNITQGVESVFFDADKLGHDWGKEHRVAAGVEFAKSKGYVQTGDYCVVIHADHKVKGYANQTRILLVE
How it was run: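 Eight-point qHTS titrations in triplicate, data normalized to DMSO neutral control. Reaction: 0.2 nM LmPYK E451W mutant, 0.5 mM PEP, 0.1 mM ADP, 7 mM MgCl2, pH 7.2, one hour at room temperature; luminescent ATP detection.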

[12] = target: Pyruvate kinase PKM (Homo sapiens) (UniProt P14618); assay: qHTS Assay for Activators of Human Muscle Pyruvate Kinase (AID 954; active = well fitted curve in the direction sought with a large enough effect, not every such curve was filed as active;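 also: 0% = uninhibited enzyme and -100% = no enzyme or full thiadiazolimine inhibition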)
Sequence of Pyruvate kinase PKM (Homo sapiens) (P14618 whole entry, looked up): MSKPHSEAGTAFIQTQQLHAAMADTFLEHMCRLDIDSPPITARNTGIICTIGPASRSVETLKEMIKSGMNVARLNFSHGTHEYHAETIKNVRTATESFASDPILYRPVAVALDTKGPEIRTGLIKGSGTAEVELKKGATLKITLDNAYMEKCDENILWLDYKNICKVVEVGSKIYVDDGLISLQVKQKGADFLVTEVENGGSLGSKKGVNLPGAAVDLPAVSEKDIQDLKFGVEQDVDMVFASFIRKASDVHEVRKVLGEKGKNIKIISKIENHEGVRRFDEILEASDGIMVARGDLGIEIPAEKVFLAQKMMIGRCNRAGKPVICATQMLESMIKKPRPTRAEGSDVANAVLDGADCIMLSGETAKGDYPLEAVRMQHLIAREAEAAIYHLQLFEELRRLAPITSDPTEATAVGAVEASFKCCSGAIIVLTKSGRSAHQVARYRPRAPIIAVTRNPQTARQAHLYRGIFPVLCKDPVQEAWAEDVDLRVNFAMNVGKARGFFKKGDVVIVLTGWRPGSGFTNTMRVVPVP
How it was run: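 Reaction: 0.1 nM purified PKM2 with 0.5 mM phosphoenolpyruvate and 0.1 mM ADP, room temperature, 1 h. Readout: luciferase-based ATP luminescence after stop reagent. Activators judged against a 0.3 nM enzyme column.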

[13] = Validation of Assay for Modulators of Lamin A Splicing (AID 1459; active = well fitted curve in the direction sought with a large enough effect in the signal ratio; the % refers to the signal ratio;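 also: cells exposed to compound for two days before reading; 0% is about no effect; ratio rise marks activators and ratio drop marks inhibitors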)
How it was run: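 S3 HeLa stably expressing lamin A-EGFP splicing minigene and DsRed2, 600 cells/well in Opti-MEM with 2% FBS, treated 48 h at 37C; laser-scanning cytometry gives GFP/RFP total intensity ratio; ancitabine positive control, 0.5% DMSO vehicle.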

[14] = Counterscreen for APE1 Inhibitors: Fluorescent Dye Displacement Validation Assay (AID 1707);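 also: plate controls were ThO with dsDNA and no compound for no effect and ThO without dsDNA for full effect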
How it was run: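 Assay buffer: Tris-HCl pH7.5 with 50mM NaCl, 2 mM MgCl2, 0.01% Tween-20. Dye 250 nM, duplex 50 nM final. Readout: decrease in ThO endpoint fluorescence, 480 nm excitation, 540 nm emission.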

[15] = target: Endonuclease 4 (Escherichia coli (strain K12)) (UniProt P0A6C1); assay: Counterscreen for APE1 Inhibitors: qHTS Validation Assay for Inhibitors of Endonuclease IV (AID 1708); also: % is scaled to controls: 0 for no effect and ±100 for the full control effect
How it was run: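 E. coli EndoIV at 2 nM final, preincubated 15 min at room temperature with compound, then 50 nM TAMRA/BHQ-2 THF abasic-site duplex added. Buffer: 50 mM Tris-HCl pH 7.5, 50 mM NaCl, 2 mM MgCl2, 1 mM DTT, 0.01% Tween-20. Kinetic fluorescence increase, third minus first read.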

[16] = qHTS for differential inhibitors of proliferation of Plasmodium falciparum line 7G8 (AID 1815);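 also: parasite growth measured after three days of incubation; plate controls were vehicle wells for no effect and reference inhibitor wells for full effect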
[17] = qHTS for differential inhibitors of proliferation of Plasmodium falciparum line GB4 (AID 1816); details: Potency: Plasmodium falciparum GB4 proliferation inhibition;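 also: parasite growth measured after 72 h incubation; 0% = vehicle DMSO and -100% = reference inhibitor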
[18] = qHTS for differential inhibitors of proliferation of Plasmodium falciparum line 3D7 (AID 1876);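 also: parasite growth measured after three days of culture; 0% = vehicle wells and -100% = reference inhibitor wells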

CN(C)CCCCSC(=N)N
inactive: activity change, negative = inhibition [1] 1.82% | activity change, negative = inhibition [2] 1.09% | activity, negative = inhibition [3] -29.5% | Potency [4] > 46 µM | Potency [5] > 46 µM | Potency [6] | Potency [7] | outcome [8] | Potency [9] | Potency [10] | Potency [11] | outcome [12] | outcome [13] | Potency [14] | Potency [15] | Potency [16] | Potency [17] | Potency [18]
